Test [1] is described as follows: qHTS assay to identify aromatase inhibitors - cell viability counter screen (AID 743084).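 Further: cells stimulated with testosterone during compound exposure; nearly all actives have a fitted effect of over 55% in size.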
Test [2] addresses Aryl hydrocarbon receptor (Homo sapiens) (UniProt P35869). Nature of the test: qHTS assay to identify small molecule that activate the aryl hydrocarbon receptor (AhR) signaling pathway (AID 743085).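 Further: HG2L7.5c1 human HepG2 liver cells with stably integrated DRE-driven firefly reporter; series mostly up to about 70 µM; nearly all actives have a fitted effect of over 15% in size.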 An outline of the steps: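 A multiplexed format paired cell viability (CellTiter-Fluor fluorescence) with AhR-dependent luciferase output (ONE-Glo luminescence) in the same wells of HepG2 DRE-luc cells after 24 h compound exposure at 37C.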
On the technique in general: Quantitative high-throughput screening tests each substance at several concentrations.

The nature of test [3]: qHTS assay to identify small molecule that activate the aryl hydrocarbon receptor (AhR) signaling pathway - cell viability counter screen (AID 743086).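 Further: HepG2 liver cells carrying the AhR DRE luciferase reporter; series mostly up to about 70 µM; nearly all actives have a fitted effect of over 45% in size.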 The gist of the method: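 HepG2-AhR-luc (HG2L7.5c1) cells, 4000/well, were preincubated 5 h at 37C, exposed to compound in qHTS format for 24 hr at 37C, then given CellTiter-Fluor for 30 min; viability was read as fluorescence in the reporter wells.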

In test [4] the target is Peroxisome proliferator-activated receptor gamma (Homo sapiens) (UniProt P37231). Nature of the test: qHTS assay to identify small molecule agonists of the peroxisome proliferator-activated receptor gamma (PPARg) signaling pathway (AID 743094; active means well fitted activation curve with a large enough effect in the signal ratio in the repeat runs, not every such curve was filed as active; the % refers to the signal ratio). The gist of the method:
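Beta-lactamase FRET fluorescence was the read-out after a 1 h room-temperature substrate step, following 17 h compound treatment at 37C of HEK293H cells expressing a UAS-driven bla reporter responsive to PPARg.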

The target is the same in test [5]. Nature of the test: qHTS assay to identify small molecule antagonists of the peroxisome proliferator-activated receptor gamma (PPARg) signaling pathway (AID 743191; calls by dose curve; further: series mostly up to about 63 µM; nearly all actives have a fitted effect of over 30% in size). An outline of the steps:
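GeneBLAzer PPARg UAS-bla HEK293H cells carrying a UAS-driven beta-lactamase reporter were plated at 3000 cells/well, preincubated 5 h at 37C, then given compound for 17 h at 37C; LiveBLAzer B/G FRET substrate was read after 1 h at room temperature.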

A short description of test [6]: qHTS assay to identify small molecule antagonists of the peroxisome proliferator-activated receptor gamma (PPARg) signaling pathway - cell viability counter screen (AID 743194). Further: nearly all actives have a fitted effect of over 55% in size. Further: potency means the concentration at half of the fitted maximal effect. As to conditions: Potency: co-treated with 50 nM rosiglitazone unless noted. An outline of the steps: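 PPARg-UAS-bla HEK293H cells were plated, rested 5 h at 37 C, then treated with compounds plus rosiglitazone (50 nM final) for 17 h at 37 C; viability was then read by CellTiter-Glo luminescence after 30 min at room temperature.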

The nature of test [7]: qHTS assay for small molecule agonists of the antioxidant response element (ARE) signaling pathway (AID 743202; active means well fitted activation curve with a large enough effect in the signal ratio in the repeat runs, not every such curve was filed as active; the % refers to the signal ratio). The gist of the method: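 Compounds delivered in DMSO to ARE-bla HepG2 cells (2,000 cells/well, pre-incubated 5 h) and left 16 h at 37 C. LiveBLAzer B/G FRET substrate then added for 2 h at RT before fluorescence reading.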
The nature of test [8]: qHTS assay for small molecule agonists of the antioxidant response element (ARE) signaling pathway - cell viability counter screen (AID 743203; calls by dose curve; further: nearly all actives have a fitted effect of over 55% in size; further: potency means the concentration at half of the fitted maximal effect). An outline of the steps: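 HepG2 cells carrying ARE-driven beta-lactamase; 2,000 cells/well; 5 hrs plating; compound pinned from DMSO; 16 hrs 37C/5% CO2; CellTiter-Glo added; 30 min RT; luminescence.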
The nature of test [9]: qHTS assay for small molecule activators of the heat shock response signaling pathway - cell viability counter screen (AID 743209). Further: nearly all actives have a fitted effect of over 50% in size. Further: potency means the concentration at half of the fitted maximal effect. An outline of the steps:
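Luminescence from CellTiter-Glo, added after the beta-lactamase FRET read, gave the viability signal. Cells were HSE-bla HeLa treated with DMSO-dissolved compounds for 5 h at 37 C following overnight plating.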

Test [10] can be described thus: qHTS assay for small molecule activators of the heat shock response signaling pathway (AID 743210; active means well fitted activation curve with a large enough effect in the signal ratio in the repeat runs, with a control signal flat, not every such curve was filed as active; the % refers to the signal ratio;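 further: HeLa cells with beta-lactamase reporter driven by heat shock elements; series mostly up to about 63 µM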). The gist of the method: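 Reporter gene assay: HeLa cells stably bearing an HSE-bla construct, compound treatment 5 h at 37 C, LiveBLAzer substrate 2.5 h at RT, fluorescence intensity.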
Test [11] is described as follows: qHTS assay to identify small molecule agonists of the peroxisome proliferator-activated receptor delta (PPARd) signaling pathway - cell viability counter screen (AID 743211). Further: nearly all actives have a fitted effect of over 55% in size. Further: potency means the concentration at half of the fitted maximal effect. The gist of the method:
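Tox21 library compounds, delivered in DMSO, were incubated 17 h with PPARd-bla HEK293H cells; cytotoxicity was taken from CellTiter-Glo luminescence read 30 min after reagent addition.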

Test [12] concerns the target Peroxisome proliferator-activated receptor delta (Homo sapiens) (UniProt Q03181). The test can be described thus: qHTS assay to identify small molecule agonists of the peroxisome proliferator-activated receptor delta (PPARd) signaling pathway (AID 743212; calls by dose curve). An outline of the steps:
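A PPARd-bla HEK293H line with beta-lactamase under an Upstream Activator Sequence is treated with compounds at 37 C. Substrate loading for 2 h at room temperature precedes the fluorescence measurement.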

Test [13] in a line: qHTS assay to identify small molecule antagonists of the peroxisome proliferator-activated receptor delta (PPARd) signaling pathway - cell viability counter screen (AID 743213). Further: nearly all actives have a fitted effect of over 50% in size. The gist of the method:
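Cytotoxicity counter screen: CellTiter-Glo luminescence read 30 min after addition, in the same wells as the reporter assay. There, PPARd UAS-bla HEK293H cells (3000/well) were treated 17 h at 37 C with compound and 300 nM L165041.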

The target in test [14] is Peroxisome proliferator-activated receptor delta (Homo sapiens) (UniProt Q03181). The test can be described thus: qHTS assay to identify small molecule antagonists of the peroxisome proliferator-activated receptor delta (PPARd) signaling pathway (AID 743215; active means well fitted inhibition curve with a large enough effect in the signal ratio in the repeat runs, not every such curve was filed as active; the % refers to the signal ratio;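 further: cells stimulated with agonist L165041 at 300 nM final during compound exposure; series mostly up to about 62 µM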). The gist of the method:
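Read-out is beta-lactamase FRET fluorescence, measured 2 h after substrate addition at room temperature. Beforehand, UAS-bla HEK293H cells carrying the PPARd reporter were exposed to compounds with L165041 at 300 nM final for 17 h at 37 C.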

A short description of test [15]: qHTS assay to identify small molecule agonists of the farnesoid-X-receptor (FXR) signaling pathway - cell viability counter screen (AID 743218). Further: nearly all actives have a fitted effect of over 45% in size. Further: potency means the concentration at half of the fitted maximal effect. An outline of the steps: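 HEK 293T FXR-bla cells; 5 h pre-incubation, 16 h compound exposure at 37 C; LiveBLAzer substrate 2 h RT, then CellTiter-Glo 30 min RT, luminescence.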
Test [16] concerns the target Vitamin D3 receptor (Homo sapiens) (UniProt P11473). Nature of the test: qHTS assay to identify small molecule agonists of the vitamin D receptor (VDR) signaling pathway (AID 743222; calls by dose curve). The gist of the method: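 VDR-bla cells, 2,000/well; 4 h preincubation 37C; cpd (DMSO) 16 h; LiveBLAzer B/G substrate 2 h RT; fluorescence intensity read.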
Test [17] has the same target. Nature of the test: qHTS assay to identify small molecule antagonists of the vitamin D receptor (VDR) signaling pathway (AID 743223; active means well fitted inhibition curve with a large enough effect in the signal ratio in the repeat runs, not every such curve was filed as active; the % refers to the signal ratio). An outline of the steps: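 Quantitative HTS in VDR-bla reporter cells stimulated with 1alpha,25-dihydroxyvitamin D3, 3 nM final. Compound exposure 16 h, 37C, 5% CO2. Read-out: beta-lactamase FRET substrate fluorescence, 2 h RT.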
The nature of test [18]: qHTS assay to identify small molecule antagonists of the farnesoid-X-receptor (FXR) signaling pathway - cell viability counter screen (AID 743221; active means well fitted cell-killing curve with a large enough effect in the repeat runs, not every such curve was filed as active; further: nearly all actives have a fitted effect of over 50% in size). An outline of the steps: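 Cytotoxicity is taken from ATP luminescence (CellTiter-Glo, 30 min, room temperature) in FXR-bla HEK 293T cells previously incubated 16 h at 37 C with compound and chenodeoxycholic acid at 50 uM final.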

In test [19] the target is Bile acid receptor (Homo sapiens) (UniProt Q96RI1). Nature of the test: qHTS assay to identify small molecule antagonists of the farnesoid-X-receptor (FXR) signaling pathway (AID 743217; active means well fitted inhibition curve with a large enough effect in the signal ratio in the repeat runs, not every such curve was filed as active; the % refers to the signal ratio). The gist of the method:
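HEK 293T FXR-UAS-bla, 5000 cells/well; compound + CDCA 50 uM final; 16 h, 37 °C; B/G FRET substrate 2 h RT; fluorescence.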

Test [20] has the same target. Nature of the test: qHTS assay to identify small molecule agonists of the farnesoid-X-receptor (FXR) signaling pathway (AID 743220; active means well fitted activation curve with a large enough effect in the signal ratio in the repeat runs, not every such curve was filed as active; the % refers to the signal ratio). The gist of the method: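 Beta-lactamase reporter under UAS control in GeneBLAzer FXR HEK 293T cells (5000/well) measured with LiveBLAzer FRET substrate after 2 h at room temperature. Compound exposure lasted 16 h at 37C.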

Where “and” joins values, the source holds several entries; their conditions need not be identical. Equal values may be shown once. Records with an inconclusive call do not appear. More than one record can exist for a structure, and the calls need not agree. Calls of active or inactive are those of the source. Unless noted, the call rests on the fitted dose curve; in most records, active means well fitted curve in the direction sought with a large enough effect in the repeat runs; inconclusive means weak or mixed curves; inactive means no such curve, though single readings can be large; an effect the other way counts as inactive or inconclusive.

Bile acid receptor (Homo sapiens), sequence (Q96RI1 whole entry, looked up): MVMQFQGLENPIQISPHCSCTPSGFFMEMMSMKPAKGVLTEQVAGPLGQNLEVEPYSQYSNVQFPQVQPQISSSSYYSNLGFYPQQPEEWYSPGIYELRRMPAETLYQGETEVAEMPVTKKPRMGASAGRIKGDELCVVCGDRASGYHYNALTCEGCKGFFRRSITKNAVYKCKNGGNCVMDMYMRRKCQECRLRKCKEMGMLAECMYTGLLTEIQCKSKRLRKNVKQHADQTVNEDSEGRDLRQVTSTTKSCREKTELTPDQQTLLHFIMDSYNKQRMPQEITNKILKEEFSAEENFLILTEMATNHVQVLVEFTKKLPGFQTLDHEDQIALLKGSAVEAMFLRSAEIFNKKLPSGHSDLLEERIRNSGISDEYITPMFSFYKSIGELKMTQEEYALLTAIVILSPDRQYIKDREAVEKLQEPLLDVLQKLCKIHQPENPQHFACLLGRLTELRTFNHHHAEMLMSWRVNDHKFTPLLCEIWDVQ
Peroxisome proliferator-activated receptor gamma (Homo sapiens), sequence (P37231 whole entry, looked up): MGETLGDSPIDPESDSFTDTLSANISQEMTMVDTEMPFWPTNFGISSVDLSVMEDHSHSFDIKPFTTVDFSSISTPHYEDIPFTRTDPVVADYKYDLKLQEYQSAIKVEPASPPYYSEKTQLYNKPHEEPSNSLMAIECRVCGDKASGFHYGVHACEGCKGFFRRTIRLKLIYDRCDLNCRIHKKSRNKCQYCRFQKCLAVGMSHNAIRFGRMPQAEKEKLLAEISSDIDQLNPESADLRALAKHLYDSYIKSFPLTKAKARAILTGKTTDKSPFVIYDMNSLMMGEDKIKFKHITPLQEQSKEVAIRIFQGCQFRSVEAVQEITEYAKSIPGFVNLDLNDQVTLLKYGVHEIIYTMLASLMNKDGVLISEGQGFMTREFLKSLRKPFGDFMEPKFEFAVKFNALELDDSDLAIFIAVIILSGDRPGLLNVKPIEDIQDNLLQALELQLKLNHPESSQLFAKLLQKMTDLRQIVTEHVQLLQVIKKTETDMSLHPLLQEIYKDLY
Vitamin D3 receptor (Homo sapiens), sequence (P11473 whole entry, looked up): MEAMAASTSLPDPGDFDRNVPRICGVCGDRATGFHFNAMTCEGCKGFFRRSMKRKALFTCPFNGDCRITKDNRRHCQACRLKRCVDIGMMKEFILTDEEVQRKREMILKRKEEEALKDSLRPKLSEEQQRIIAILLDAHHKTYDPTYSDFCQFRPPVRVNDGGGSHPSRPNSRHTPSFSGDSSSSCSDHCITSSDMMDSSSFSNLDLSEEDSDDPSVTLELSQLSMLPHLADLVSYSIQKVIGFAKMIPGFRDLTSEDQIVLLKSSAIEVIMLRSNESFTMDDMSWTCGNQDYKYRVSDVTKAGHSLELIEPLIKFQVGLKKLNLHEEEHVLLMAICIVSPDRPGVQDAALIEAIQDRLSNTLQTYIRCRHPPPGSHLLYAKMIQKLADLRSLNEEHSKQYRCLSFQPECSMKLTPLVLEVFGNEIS
Peroxisome proliferator-activated receptor delta (Homo sapiens), sequence (Q03181 whole entry, looked up): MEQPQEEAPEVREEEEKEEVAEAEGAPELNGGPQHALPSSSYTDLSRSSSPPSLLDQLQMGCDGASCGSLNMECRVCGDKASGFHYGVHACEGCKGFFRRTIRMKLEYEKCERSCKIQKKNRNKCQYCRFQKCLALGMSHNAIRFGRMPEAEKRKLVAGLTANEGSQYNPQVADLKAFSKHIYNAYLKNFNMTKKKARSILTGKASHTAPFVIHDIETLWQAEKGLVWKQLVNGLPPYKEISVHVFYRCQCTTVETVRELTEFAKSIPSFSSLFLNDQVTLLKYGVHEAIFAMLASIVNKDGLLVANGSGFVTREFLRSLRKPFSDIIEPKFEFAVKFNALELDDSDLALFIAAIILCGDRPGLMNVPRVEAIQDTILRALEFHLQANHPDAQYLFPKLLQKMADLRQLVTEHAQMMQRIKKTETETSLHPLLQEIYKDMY
Aryl hydrocarbon receptor (Homo sapiens), sequence (P35869 whole entry, looked up): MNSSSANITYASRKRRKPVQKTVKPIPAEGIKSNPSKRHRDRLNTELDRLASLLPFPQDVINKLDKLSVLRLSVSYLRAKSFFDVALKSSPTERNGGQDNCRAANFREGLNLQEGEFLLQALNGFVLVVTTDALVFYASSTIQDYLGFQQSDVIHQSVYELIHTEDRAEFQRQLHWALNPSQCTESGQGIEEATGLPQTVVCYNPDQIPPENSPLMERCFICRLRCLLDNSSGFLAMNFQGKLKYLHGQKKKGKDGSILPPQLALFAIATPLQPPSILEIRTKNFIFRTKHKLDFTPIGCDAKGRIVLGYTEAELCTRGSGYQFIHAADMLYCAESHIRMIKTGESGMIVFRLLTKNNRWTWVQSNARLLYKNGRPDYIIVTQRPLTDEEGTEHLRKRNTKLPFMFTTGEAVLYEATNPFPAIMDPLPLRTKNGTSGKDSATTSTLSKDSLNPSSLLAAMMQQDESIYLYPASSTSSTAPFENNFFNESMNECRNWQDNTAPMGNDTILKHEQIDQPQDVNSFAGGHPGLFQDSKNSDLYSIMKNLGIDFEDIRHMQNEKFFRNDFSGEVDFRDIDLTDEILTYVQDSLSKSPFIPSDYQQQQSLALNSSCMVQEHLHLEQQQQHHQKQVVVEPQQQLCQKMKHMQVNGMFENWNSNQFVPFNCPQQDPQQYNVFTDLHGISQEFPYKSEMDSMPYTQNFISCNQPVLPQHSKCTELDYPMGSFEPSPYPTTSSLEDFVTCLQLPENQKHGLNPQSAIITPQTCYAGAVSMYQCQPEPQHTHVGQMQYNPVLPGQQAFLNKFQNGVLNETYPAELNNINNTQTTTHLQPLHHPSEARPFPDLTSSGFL

Regarding `CN1[C@@H]2CC[C@H]1CC(O)C2` (stereo partly drawn), the Potency result in test [1], in test [2], in test [3], in test [4], in test [5] and in [6] was “inactive” each time. Further, the Potency entry in [7], in [8], in test [9], in test [10], in test [11] and in [12] was “inactive” each time. Further, the Potency result in test [13], in test [14], in [15], in [16] and in test [17] was “inactive” each time.
With `CN/C(=N\[N+](=O)[O-])NCc1cnc(Cl)s1`, the Potency entry in test [1], in test [2], in [3], in test [4], in test [5] and in [6] was “inactive” each time. For the same compound, the Potency entry in test [7], in [8], in test [9], in test [10], in test [11] and in [13] was “inactive” in each case. The Potency entry in test [15], in test [18], in [16] and in [17] was “inactive” in each case.
Consider `O=NN(CCO)CCO`, for which the Potency entry in test [1], in test [2], in test [3], in test [4], in [5] and in test [6] was “inactive” each time. The Potency entry in [7], in test [8], in test [10], in [11], in test [13] and in [19] was “inactive” each time. Also, the Potency result in [15], in test [20], in test [18], in test [16] and in [17] was “inactive” in each case.
Take `CCNS(=O)(=O)C(F)(F)C(F)(F)C(F)(F)C(F)(F)C(F)(F)C(F)(F)C(F)(F)C(F)(F)F`: the Potency result in [1], in [2], in [3], in test [4], in [5] and in [6] was “inactive” each time. For the same compound, the Potency entry in [9], in [10], in [11], in [13], in [14] and in test [19] was “inactive” each time. The Potency result in [15], in test [18], in test [16] and in [17] was “inactive” throughout.
Consider `CC(Cl)CCl` (stereo not drawn), for which the Potency result in [1], in [2], in test [3], in test [4], in test [5] and in test [6] was “inactive” each time. Further, the Potency result in [7], in test [8], in test [9], in test [10], in test [11] and in [12] was “inactive” in each case. Besides, the Potency result in test [13], in test [14], in test [15], in test [18], in test [16] and in test [17] was “inactive” throughout.
`ClC1=C(Cl)[C@]2(Cl)[C@H]3[C@H]([C@@H]4C=C[C@H]3C4)[C@@]1(Cl)C2(Cl)Cl`: the Potency entry in [1], in [2], in test [3], in [4], in test [7] and in [10] was “inactive” throughout. Moreover, the Potency entry in test [12], in [13], in test [14], in test [16] and in test [17] was “inactive” each time. Further, the Potency was 49 µM (active) in test [6]; “inactive and 54.5 µM (active)” in [8]; “inactive and 24.5 µM (active)” in [9]; “inactive and 15.5 µM (active)” in test [11]; 38.9 µM (active) in test [15].
As to `COc1ccc2c3c1O[C@H]1[C@H](O)CC[C@H]4[C@@H](C2)N(C)CC[C@@]341`, the Potency entry in [1], in test [2], in test [3], in [4], in test [5] and in [6] was “inactive” in each case. Besides, the Potency result in test [8], in test [11], in test [13], in [14], in [15] and in test [18] was “inactive” in each case.
In the case of `Brc1ccc(Oc2ccc(Br)cc2Br)c(Br)c1`, the Potency entry in test [1], in [2], in test [3], in test [4], in [5] and in test [6] was “inactive” throughout. In addition, the Potency entry in [7], in [10], in [13] and in test [20] was “inactive” in each case. For the same compound, in [11], the Potency was 43.7 µM (active).
